# Source: PubChem BioAssay
# PRMT1 inh: blocks human protein arginine methyltransferase 1 | inhibition, % at 2.79 µM | Q99873 | 370,000 compounds, 1.3% hits | recombinant PRMT1, activity-based probe fluorescence polarization | AID 652257;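 active = inhibition above about 21% made by adding two undisclosed values, limit read from the data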
# Target sequence (Q99873 whole entry, looked up): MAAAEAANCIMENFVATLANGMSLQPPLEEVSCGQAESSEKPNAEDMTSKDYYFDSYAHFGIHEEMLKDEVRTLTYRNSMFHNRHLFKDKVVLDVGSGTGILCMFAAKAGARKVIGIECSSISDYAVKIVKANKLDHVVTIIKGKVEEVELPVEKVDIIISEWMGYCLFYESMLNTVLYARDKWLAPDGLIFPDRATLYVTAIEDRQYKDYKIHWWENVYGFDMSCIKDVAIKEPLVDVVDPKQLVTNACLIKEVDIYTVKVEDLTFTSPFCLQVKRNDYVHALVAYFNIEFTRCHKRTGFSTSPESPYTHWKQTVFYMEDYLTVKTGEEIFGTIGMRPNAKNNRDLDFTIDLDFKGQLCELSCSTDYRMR
# UHRF1 MBD2 ctr: blocks human UHRF1 binding to methylated DNA | AID 687016 | UHRF1 binding to methylated oligo, TR-FRET | 370,000 compounds, 0.75% hits | inhibition, % at 4.4 µM; in the data active = inhibition above about 21%;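 note: UHRF1 SRA domain binding a hemimethylated CpG hairpin DNA probe; 0% = median of test compound wells and 100% = reference inhibitor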
# MBD2 inh: blocks human MBD2 binding to methylated DNA; inhibition, % at 4.4 µM; TR-FRET, MBD2 binding to methylated oligonucleotide; 370,000 compounds, 0.31% hits; AID 686964; Q9UBB5; in the data active = inhibition above about 13%
# LEDGF integ inh: blocks HIV-1 LEDGF/p75-dependent DNA integration; TR-FRET IN-LEDGF/p75 DNA integration, Eu/Cy5; inhibition, % at 3.7 µM; 370,000 compounds, 0.64% hits; AID 743269;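 active = inhibition above the screen-wide mean plus 3 SD, cut at about 13% in these data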;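 note: signal is the Cy5 over europium emission ratio at 671 and 618 nm; 0% = plate median of compound wells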
# PRMT1 inh conf: confirmation of human PRMT1 inhibitors. shares compounds with PRMT1 inh. recombinant His-PRMT1, activity-based probe fluorescence polarization. inhibition, % at 2.79 µM. 3,300 compounds, 42% hits;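 active = mean inhibition across replicates above the hit cutoff derived for the earlier primary screen, cut at about 22% in these data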
# An asterisk follows results filed as active; x = no result shown. In the library only some 2.5% were active in any assay of this set; here they are far more common.
SMILES,PRMT1 inh,UHRF1 MBD2 ctr,MBD2 inh,LEDGF integ inh,PRMT1 inh conf
Cc1cccc(C)c1Nc1n[nH]c(=S)s1,31.9*,-2.4,1.4,-0.1,8.0
O=C(c1ccccc1)c1nn(-c2ccccc2)c(=O)cc1C(F)(F)F,2.1,13.5,3.5,12.5,x
CCOC(=O)[C@]12CCCCC/C=C\1N(Cc1ccc(OC)cc1)C(=O)[C@H]2CC(=O)NCCCOC,0.9,0.5,-1.6,2.4,x
CC(C)Oc1cccc(-c2n[nH]c(=S)n2N=Cc2ccc(O)cc2O)c1,37.2*,-0.9,0.3,0.2,17.6
CCCCCCC(=O)N(O)C1CC(=O)N(Cc2ccccc2)C1=O (stereo not given),-3.2,-1.1,0.9,0.9,x
CCN(C(=O)C(C)N1C(=O)/C(=C/c2ccco2)SC1=S)C1CCS(=O)(=O)C1 (stereo not given),26.1*,30.5*,-2.4,48.9*,5.8
Cc1ccc[n+](-c2nc([O-])sc2C=O)c1,57.6*,-5.7,-2.7,2.2,62.5*
S=c1[nH]nc(-c2cc(-c3ccccc3)n[nH]2)n1/N=C/c1ccc(Br)s1,27.9*,-1.7,4.0,3.2,13.2
CC1(C)Cc2c(C#N)c(N)sc(=S)c2CO1,46.1*,1.3,6.1,1.5,20.0
CC1(C)C2CCC(CN=C(N)CSS(=O)(=O)O)C1C2 (stereo not given),88.3*,-1.0,6.7,-4.0,68.7*
COc1ccc2c3c(cccc13)C(=O)N(O)C2=O,0.8,-16.2,-10.1,0.7,x
CC(=O)c1cc(-c2ccccc2-c2ccccc2)c(=O)n2c1CCC2,3.4,-0.3,1.4,5.8,x
CC(=O)NC1=NC(=O)/C(=C/c2cc(C)n(-c3ccc(NC(C)=O)cc3)c2C)S1,32.1*,-7.3,-5.6,-6.0,-8.9
COc1ccccc1/C=C/C=C1\Oc2c(ccc(O)c2CN(C)C)C1=O,27.5*,-14.5,-7.8,-5.9,16.1
CCC1CCCCN1S(=O)(=O)c1ccc(NC(=O)c2ccncc2)cc1 (stereo not given),1.4,0.0,-0.9,2.3,x
Cc1c(NC(=O)C2CCCN(S(=O)(=O)c3ccc(Br)s3)C2)c(=O)n(-c2ccccc2)n1C (stereo not given),-6.7,-0.6,-2.8,-1.1,x
NC(=O)c1c(NC(=O)C2CCCO2)sc2c1CCCCC2 (stereo not given),28.4*,-0.5,0.2,5.7,6.8
CC(=O)N1N=C(N)SC1c1ccc(Cl)c(Cl)c1 (stereo not given),-2.1,0.4,-3.3,0.8,x
CCOc1ccc(C(=O)NC2C(=O)N3C(C(=O)O)=C(COC(C)=O)CSC23)cc1OCC (stereo not given),26.7*,1.5,0.6,-1.3,9.0
CCC(CC)c1nnc(NC(=O)c2cc(C(=O)OC)cc([N+](=O)[O-])c2)s1,29.1*,1.9,-3.4,7.9,20.3
C=CC1=C(C(=O)O)N2C(=O)C(NC(=O)Cc3ccccc3)C2SC1 (stereo not given),16.6,-7.6,-2.0,0.1,x
Cc1cc(C)nc(SSc2nc(C)cc(C)n2)n1,89.1*,4.8,-1.1,-3.1,82.4*
CC(=O)Nc1ccc(SCCN2CC[C@@H](C(C)(C)C)CCC2=O)cc1,41.4*,-0.8,-1.8,1.1,42.9*
Cc1ccc(S(=O)c2ccc([N+](=O)[O-])c3nonc23)cc1 (stereo not given),57.8*,-8.8,-11.2,9.8,106.2*
O=C(O)C(Cc1ccccc1)N1C(=O)C=CC1=O (stereo not given),52.5*,-0.1,2.1,0.1,64.4*
SMILES,PRMT1 inh,UHRF1 MBD2 ctr,MBD2 inh,LEDGF integ inh,PRMT1 inh conf
CCC1S/C(=N/S(=O)(=O)c2ccc(N)cc2)NC1=O (stereo not given),-6.5,0.2,-2.2,4.7,x
S=c1[nH]nc(-c2ccco2)n1/N=C/c1ccc(Cl)cc1,25.2*,0.5,-0.5,-1.6,19.5
CC1CCN(C(=O)c2ccc(S(=O)(=O)NCc3ccco3)cc2)CC1,2.6,1.9,-1.4,-0.9,x
CC(C)[N+]1=C2C=CC=CC=C2SC12C([N+](=O)[O-])=CC(=[N+]([O-])[O-])C=C2[N+](=O)[O-] (stereo not given),36.7*,1.6,0.3,5.5,13.5
COc1ccc(C/C(N)=N/OC(=O)c2cccc([N+](=O)[O-])c2)cc1,45.3*,1.7,2.4,-1.4,3.9
COc1ccc(C(=O)c2cc3c(cc2[N+](=O)[O-])OCCO3)cc1,-0.8,-0.8,4.0,-2.1,x
O=C(NCC1CCN(C(=O)c2c(F)c(F)c(F)c(F)c2F)CC1)c1c(F)c(F)c(F)c(F)c1F,-2.3,9.3,2.7,4.6,x
Cc1cc(C)c(Nc2n[nH]c(=S)s2)cc1C,46.8*,-3.0,2.7,-4.0,22.5*
CCOc1ccc(N2C(=O)CC(NC3CCN(C(=O)c4ccc(F)cc4)CC3)C2=O)cc1 (stereo not given),53.0*,-1.1,-0.6,0.3,4.6
CCc1nc2c(OCC(=O)c3ccc(Cl)cc3Cl)cccn2c1N(C)C(=O)COc1ccccc1,-1.8,-3.8,-3.4,-0.2,x
CN1CCN(c2ncnc3c2ncn3[C@H]2CN(Cc3ccncc3)C[C@@H](CO)O2)CC1,0.3,0.3,6.8,2.1,x
CCOc1ccc(CN2C(=O)CC(=O)N(S(=O)(=O)c3ccc(OCC)cc3)C2=O)cc1,-3.6,1.7,-5.7,2.1,x
c1coc(-c2cc3nc(NCc4ccc5c(c4)OCO5)ccn3n2)c1,31.6*,0.8,-4.9,6.2,9.6
COc1ccccc1N1C(=O)CC(Sc2n[nH]c(-c3cccc(C)c3)n2)C1=O (stereo not given),88.1*,9.8,-0.5,-4.7,72.5*
O=C(NCc1ccccc1)c1ccc(NC(=O)C2CCCO2)cc1 (stereo not given),0.4,-0.6,3.6,-1.5,x
O=C(c1ccco1)N1CCN(C2CN(Cc3ccc(F)cc3)S(=O)(=O)C2)CC1 (stereo not given),0.6,-0.2,-5.4,-1.4,x
O=C(Nc1ccc(F)c(Cl)c1)c1ccc2nc([C@@H]3O[C@H](CO)[C@H](O)[C@H](O)[C@H]3O)[nH]c2c1,-3.2,-1.5,1.4,-0.5,x
O=C(CNC(c1ccccc1)c1ccccc1)Nc1c(F)cccc1F,0.4,7.0,-4.5,1.1,x
Cc1ccc(S(=O)(=O)N(C)CC(=O)N(C)Cc2cccs2)cc1,0.6,-1.9,1.4,-1.3,x
CCOC(=O)c1cc(-c2ccc(N3CCOCC3)cc2)nn1-c1ccccc1,0.8,4.9,3.5,-1.1,x
COc1ccc(CNC(=O)C2=CC(c3ccc(C)cc3)=NS(=O)(=O)N2C)cc1,-1.0,1.8,-5.2,7.8,x
O=[N+]([O-])c1ccccc1C=Nn1c(-c2cc(-c3ccccc3)n[nH]2)n[nH]c1=S,41.9*,3.0,-0.3,-4.6,14.5
COc1ccc(N2C(=O)CC(Sc3nc4ccccc4s3)C2=O)cc1OC (stereo not given),26.2*,-1.3,3.3,-3.0,22.9*
C=CCc1c(C)[nH]c(=S)c(C#N)c1C,31.6*,-2.2,-1.2,-3.8,53.1*
CC(C)Oc1cccc(-c2n[nH]c(=S)n2N=Cc2cccc([N+](=O)[O-])c2)c1,33.5*,-1.8,-0.1,6.1,25.1*
CC(=O)Nc1ccc(S(=O)(=O)NC(C)C(=O)NC(C)c2ccccc2)cc1 (stereo not given),44.4*,-1.4,1.1,2.2,55.2*
Cc1ccc(SCCN2CCC(C)CCC2=O)cc1 (stereo not given),3.9,0.3,4.3,-0.8,x
Nc1ncc2c(n1)CC(c1ccco1)CC2=O (stereo not given),27.8*,6.9,-2.2,12.3,3.7
CC1CN(C=O)CC(C)N1CCN1C(C)CN(C=O)CC1C (stereo not given),7.7,-0.3,3.1,-0.4,x
